Results from the supplement of paper PMC8975748.
Structures can show the parent of a compound that is named as a salt.

test system: Saccharomyces cerevisiae BY4741 SeMeCo community; assay: z-score of subpopulation abundance vs DMSO median, subpopulation auxotrophic for UM; higher = larger share of this subpopulation than in DMSO controls; details: 10 µM; 24 h; SM minimal medium; subpopulation (auxotrophy): UM
Summary of the method: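 Automated confocal microscopy of paraformaldehyde-fixed cells was used to follow a Saccharomyces cerevisiae BY4741 community carrying four plasmids, each restoring one auxotrophy and encoding a distinct fluorescent protein. The community was pre-grown overnight to OD600 1.0, diluted to 0.3, and added at 70 µl to 384-well plates acoustically predosed with library drugs (10 µM final) for 24 h of growth in minimal SM medium. Single-auxotroph fluorescent strains set thresholds and autofluorescence correction, and each subpopulation's abundance was scored as a z-score against the vehicle-well median.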

First: C=C[C@]1(C)C[C@@H](OC(=O)CSC(C)(C)CNC(=O)[C@H](N)C(C)C)[C@]2(C)[C@H](C)CC[C@]3(CCC(=O)[C@H]32)[C@@H](C)[C@@H]1O [Valnemulin HCl]
Second: CC[C@H]1OC(=O)[C@H](C)[C@@H](O[C@H]2C[C@@](C)(OC)[C@@H](O)[C@H](C)O2)[C@H](C)[C@@H](O[C@@H]2O[C@H](C)C[C@H](N(C)C)[C@H]2O)[C@](C)(O)C[C@@H](C)C(=O)[C@H](C)[C@H]2OC(=O)O[C@@]21C [Erythromycin Cyclocarbonate]
The “z-score of subpopulation abundance” value of the first is lower: 0.26 for the first, 0.58 for the second.

Compared with `C[N+]1(C)CCC(=C(c2ccccc2)c2ccccc2)CC1` [Diphemanil Methylsulfate], `CC(C(=O)O)c1cccc(C(=O)c2ccccc2)c1` (centres undefined) [Ketoprofen] is lower in “z-score of subpopulation abundance” value: 0.25 for the first, -0.3 for the second.

First: CC[C@H]1OC(=O)[C@H](C)[C@@H](O[C@H]2C[C@@](C)(OC)[C@@H](O)[C@H](C)O2)[C@H](C)[C@@H](O[C@@H]2O[C@H](C)C[C@H](N(C)C)[C@H]2O)[C@](C)(O)C[C@@H](C)/C(=N\OCOCCOC)[C@H](C)[C@@H](O)[C@]1(C)O [Roxithromycin]
Second: CC1=C(C(=O)OCCN(Cc2ccccc2)c2ccccc2)C(c2cccc([N+](=O)[O-])c2)C(P2(=O)OCC(C)(C)CO2)=C(C)N1 (centres undefined) [Efonidipine]
The “z-score of subpopulation abundance” value of the first is lower: 0.31 for the first, 0.8 for the second.

Going from `NCc1ccccc1CC(=O)N[C@@H]1C(=O)N2C(C(=O)O)=C(CSc3nnnn3CC(=O)O)CS[C@H]12` [Ceforanide] to `CC1(C)S[C@@H]2[C@H](NC(=O)[C@H](NC(=O)N3CCNC3=O)c3ccccc3)C(=O)N2[C@H]1C(=O)O` [Azlocillin sodium salt], the “z-score of subpopulation abundance” value falls from -0.41 to -1.29.

First: C#C[C@]1(O)CC[C@H]2[C@@H]3CCC4=Cc5oncc5C[C@]4(C)[C@H]3CC[C@@]21C [Danazol]
Second: COc1ccc2c3c1O[C@H]1C[C@@H](O)C=C[C@@]31CCN(C)C2 [Galanthamine HBr]
The “z-score of subpopulation abundance” value of the first is lower: 0.52 for the first, 1.03 for the second.

Compared with `Cc1c(OCC(F)(F)F)ccnc1C[S+]([O-])c1nc2ccccc2[nH]1` (centres undefined) [Lansoprazole], `O=c1[nH]c2ccccc2n1CCN1CCN(c2cccc(C(F)(F)F)c2)CC1` [Flibanserin] is higher in “z-score of subpopulation abundance” value: -1.1 for the first, 0.43 for the second.

Compared with `CC(C(O)c1ccc(O)cc1)N1CCC(Cc2ccccc2)CC1` (centres undefined) [Ifenprodil Tartrate], `CN1CCC(=C2c3ccccc3C=Cc3ccccc32)CC1` [Cyproheptadine hydrochloride] is lower in “z-score of subpopulation abundance” value: -0.03 for the first, -0.25 for the second.

First: Cc1ncc([N+](=O)[O-])n1C [Dimetridazole]
Second: Cc1cc(C)nc(NS(=O)(=O)c2ccc(N)cc2)n1 [Sulfamethazine Sodium Salt]
The “z-score of subpopulation abundance” value of the first is higher: -0.37 for the first, -0.8 for the second.

First: CC(=O)OCC[N+](C)(C)C [Acetylcholine iodide]
Second: CCN(CC)CCOC(=O)c1ccc(N)cc1Cl [Chloroprocaine HCl]
The “z-score of subpopulation abundance” value of the first is lower: -0.32 for the first, 0.74 for the second.

Compared with `CC(=O)N1CCN(c2ccc(OCC3COC(Cn4ccnc4)(c4ccc(Cl)cc4Cl)O3)cc2)CC1` (centres undefined) [Ketoconazole], `CN1CCN(CC(=O)N2c3ccccc3C(=O)Nc3cccnc32)CC1` [Pirenzepine dihydrochloride] is lower in “z-score of subpopulation abundance” value: -0.23 for the first, -0.76 for the second.

Compared with `CN1C2CCCC1CC(NC(=O)c1nn(C)c3ccccc13)C2` (centres undefined) [Granisetron HCl], `O=C1[C@H]2CCCC[C@H]2C(=O)N1CCCCN1CCN(c2nsc3ccccc23)CC1` [Perospirone hydrochloride] is higher in “z-score of subpopulation abundance” value: -0.36 for the first, -0.02 for the second.

Going from `CCCN(CCC)CCc1cccc2c1CC(=O)N2` [Ropinirole HCl] to `CCN(CC)CC#CCOC(=O)C(O)(c1ccccc1)C1CCCCC1` (centres undefined) [Oxybutynin chloride], the “z-score of subpopulation abundance” value falls from 0.06 to -1.11.

Compared with `Cc1ccc(-c2cc(C(F)(F)F)nn2-c2ccc(S(N)(=O)=O)cc2)cc1` [Celecoxib], `Cc1cccc(N(C)C(=S)Oc2ccc3ccccc3c2)c1` [Tolnaftate] is higher in “z-score of subpopulation abundance” value: -0.75 for the first, -0.08 for the second.

First: CC(C)Cc1ccc(C(C)C(=O)O)cc1 (centres undefined) [Ibuprofen Lysine]
Second: CC(Cc1ccc(O)c(O)c1)C(C)Cc1ccc(O)c(O)c1 (centres undefined) [Nordihydroguaiaretic acid (NDGA)]
The “z-score of subpopulation abundance” value of the first is lower: -4.66 for the first, -0.5 for the second.

Going from `O=C(Nc1cc(Cl)cc(Cl)c1O)c1c(O)c(Cl)cc(Cl)c1Cl` [Oxyclozanide] to `CCN(CC)CCNC(=O)c1cc(Cl)c(N)cc1OC` [Metoclopramide], the “z-score of subpopulation abundance” value rises from -1.83 to 1.28.

Going from `O=C(O)CCc1nc(-c2ccccc2)c(-c2ccccc2)o1` [Oxaprozin] to `COC(=O)C1=C(C)NC(C)=C(C(=O)OC(C)(C)CN(C)CCC(c2ccccc2)c2ccccc2)C1c1cccc([N+](=O)[O-])c1` (centres undefined) [Lercanidipine hydrochloride], the “z-score of subpopulation abundance” value rises from -3.67 to -1.34.

First: C/C(=C\C(=O)OCCCCCCCCC(=O)O)C[C@@H]1OC[C@H](C[C@@H]2O[C@H]2[C@@H](C)[C@H](C)O)[C@@H](O)[C@H]1O [Mupirocin calcium]
Second: NC1CCN(c2nc3c(cc2F)c(=O)c(C(=O)O)cn3-c2ccc(F)cc2F)C1 (centres undefined) [Tosufloxacin p-Toluenesulfonate Hydrate]
The “z-score of subpopulation abundance” value of the first is higher: 1.73 for the first, -0.74 for the second.
